Test [1] is described as follows: blockers of polyQ-driven CASP3 activation – cell-based (AID 1583). Conditions: polyglutamine-induced caspase-3 activation, cell assay; stronger effect = higher value;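 tested at 10 µM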.
Test [2] can be described thus: yeast 75Q aggregation reduction – 75Q-TubU reporter (AID 1593). Conditions: Yeast 75Q polyglutamine aggregation reporter.
A short description of test [3]: restoration of touch response, mutant HTT neurons – whole organism, C. elegans mechanosensory neurons, N-terminal huntingtin (AID 1599). Particulars: C. elegans polyQ-huntingtin mechanosensory neurons, stronger effect = higher value.
Test [4] is described as follows: blockers of cytochrome c efflux from mitochondria – biochemical, purified mitochondria (AID 1603).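 Also: mouse liver mitochondria challenged with calcium chloride; signal normalized to the plate average as 100%.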 Conditions: stronger effect = lower value.
The nature of test [5]: polyglutamine aggregate formation blockers (AID 1604). Particulars: polyglutamine-induced protein aggregation inhibition assay; stronger effect = higher value; tested at 2.5 µM.
Test [6] is described as follows: glutamate transport activators, MN-1 cells, MN-1 cell line (AID 1612).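 Also: tested at 1 µM final; 0% = mean of DMSO vehicle wells on each plate; positive means more glutamate uptake than control and negative means less.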 Particulars: MN-1 motor neuron cells, stronger effect = higher value.
The nature of test [7]: GFP-Q80 aggregate reduction, neuronal-like cells, cell-based, NGF-treated PC12, GFPQ80 (AID 1614).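 Also: lower means fewer inclusions and 0 means no inclusions at all.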 Conditions: PC12 NGF-treated GFP-polyQ80 inclusion reduction.
Test [8] is described as follows: 75Q-TubH aggregate inhibition, S. cerevisiae, yeast (AID 1616). Conditions: S. cerevisiae 75Q-TubH polyglutamine aggregation suppression; stronger effect = higher value.
Test [9] can be described thus: rescue of PC12 cells from polyQ htt toxicity – LDH release (AID 1610). Conditions: PC12 mutant huntingtin toxicity, final LDH at 4 uM, stronger effect = lower value. On the technique in general: LDH in the medium is a marker of cell lysis.
A short description of test [10]: galactose survival enhancers in mitochondrial complex I cybrids – cell-based, galactose medium, ATP luminescence, primary screen (AID 1645843).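 Also: positive z means more ATP and so rescue of galactose-driven cybrid death.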 Particulars: complex I mutant cybrid cells, 72 h, stronger effect = higher value.
A short description of test [11]: P. berghei load reduction in hepatocytes – cell-based, HepG2, luciferase luminescence, HepG2 viability, primary screen (AID 624349; in the data active = parasite load remaining mostly below about 12%, no sharp cut-off; inactive = mostly above about 10%;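 also: 100% = mean of DMSO negative control wells on the same plate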). Particulars: P. berghei liver stage in HepG2, luciferase luminescence, concentration not given here; parasite load remaining: stronger effect = lower value; viability: measured here: HepG2 viability without parasites.
For test [12], the target named is Mitogen-activated protein kinase 7 (Homo sapiens) (UniProt Q13164). In words: Gal4-ERK5 driven luciferase induction – cell-based, HTS, primary screen (AID 1508626;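 active = luciferase signal above three times the same-plate solvent-only control wells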;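 also: luciferase driven by Gal4-ERK5 fusion binding five Gal4 sites before minimal TATA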). Particulars: HeLa Gal4-ERK5 transactivation, 18 h, at 5 µM, stronger effect = higher value.

Results filed as inconclusive are left out. For some assays here: Entries with a potency or affinity are not part of this list. Active and inactive are the calls of the source.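 The calls were made as follows, unless noted: active = z-score of at least 1.8 in each of two replicates, scored against plate mean and spread of sample wells; inactive = the rest.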

Sequence of Mitogen-activated protein kinase 7 (Homo sapiens) (Q13164 whole entry, looked up, the tested form may be a part): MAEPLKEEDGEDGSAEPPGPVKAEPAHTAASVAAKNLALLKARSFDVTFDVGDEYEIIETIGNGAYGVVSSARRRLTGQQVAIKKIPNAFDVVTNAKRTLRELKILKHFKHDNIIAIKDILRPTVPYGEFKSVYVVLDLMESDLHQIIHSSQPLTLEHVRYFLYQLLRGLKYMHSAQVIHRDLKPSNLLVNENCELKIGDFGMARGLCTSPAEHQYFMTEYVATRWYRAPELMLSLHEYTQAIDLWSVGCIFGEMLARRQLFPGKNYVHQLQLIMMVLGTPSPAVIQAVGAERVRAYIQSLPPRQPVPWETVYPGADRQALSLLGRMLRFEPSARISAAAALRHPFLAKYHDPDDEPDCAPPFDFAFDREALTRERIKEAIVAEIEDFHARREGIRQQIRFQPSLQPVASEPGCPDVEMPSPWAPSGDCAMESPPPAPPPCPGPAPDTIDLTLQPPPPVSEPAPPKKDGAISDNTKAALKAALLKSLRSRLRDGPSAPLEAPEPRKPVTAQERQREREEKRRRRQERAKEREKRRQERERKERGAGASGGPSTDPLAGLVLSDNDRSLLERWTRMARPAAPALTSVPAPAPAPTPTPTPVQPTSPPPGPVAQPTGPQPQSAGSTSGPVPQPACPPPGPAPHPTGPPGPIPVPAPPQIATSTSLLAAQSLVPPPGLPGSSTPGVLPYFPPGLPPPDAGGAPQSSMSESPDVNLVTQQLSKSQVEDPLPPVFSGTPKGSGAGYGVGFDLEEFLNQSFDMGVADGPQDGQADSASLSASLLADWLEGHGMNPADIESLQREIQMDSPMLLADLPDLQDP

The inhibition is the drop in the measured response relative to a control, in per cent. With `CCOC(=O)C1C(OC(=O)c2ccccc2)CC2CCC1N2C` (centres undefined), the inhibition in test [1] came to 4.42%. The same compound gave a score in [2] of 1.01. Besides, the rescue above control in test [3] was -8. Moreover, the cytochrome c release ratio in test [4] was 0.89. Moreover, the inhibition of aggregation in test [5] was found to be 44.2%. The glutamate uptake change in test [6] was -24.3%. In test [7], this compound showed an inclusion score of 2. This compound returned an aggregation suppression score in [8] of 1.45.

Consider `C[C@]12CCC3C(CC[C@@H]4C[C@H](O)CC[C@]34C)C1CCC2=O` (some centres undefined), for which the inhibition in test [1] is 61%. The compound further came in with a score in [2] of 0.81. Moreover, the rescue above control in [3] was -3.82. In addition, the cytochrome c release ratio in test [4] turned out to be 0.77. Moreover, the inhibition of aggregation in test [5] stood at 91.7%. In [6], the glutamate uptake change was -9.61%. The compound further displayed an aggregation suppression score in test [8] of 0.472.

On to `CCCCCc1cc(O)c2c(c1)OC(C)(C)C1CC=C(C)CC21` (centres undefined), for which the inhibition in test [1] was found to be 13.2%. The same compound yielded a score in test [2] of -0.66. In [3], this compound came in with a rescue above control of -4.34. In addition, the cytochrome c release ratio in [4] was 1.71. The same compound registered an inhibition of aggregation in test [5] of 42.9%. This compound had a normalised LDH release in test [9] of 0.999. The glutamate uptake change in [6] was -49.9%. Also, the aggregation suppression score in test [8] is 0.105.

For `CN1CCC(N(C)CCC2CCOCC2)CC1`, the z-score in test [10] was 0.38 (inactive).

As to `COC(=O)C1C(OC(=O)c2ccccc2)CC2CCC1N2C` (centres undefined), the inhibition in test [1] was -2.13%. Moreover, the score in test [2] amounted to 1.1. Besides, in [3], the rescue above control was -9. Also, the cytochrome c release ratio in [4] came out at 0.85. In addition, the inhibition of aggregation in [5] worked out at 32%. Also, the glutamate uptake change in test [6] was -26.1%. Also, the inclusion score in test [7] was 2. Moreover, the aggregation suppression score in test [8] was found to be 1.26.

Regarding `NCCC(O)C(=O)N[C@@H]1C[C@H](N)[C@@H](O[C@H]2O[C@H](CN)[C@@H](O)[C@H](O)[C@H]2N)[C@H](OC2O[C@H](CO)[C@H](O)[C@H]2O)[C@H]1O` (some centres undefined), in test [1], the inhibition was 5.62%. The score in [2] was found to be 1.4. Further, in [3], the rescue above control stood at 9.62. Moreover, the cytochrome c release ratio in [4] came out at 1.37. The inhibition of aggregation in test [5] stood at 83.3%. In test [6], the glutamate uptake change turned out to be 13.4%. Moreover, the inclusion score in test [7] came to 2. The aggregation suppression score in test [8] came to 1.55.

Take `COc1ccc2c3c1O[C@H]1[C@@H](O)C=CC4[C@@H](C2)N(C)CC[C@@]341` (some centres undefined): in test [1], the inhibition was -19%. In addition, in test [2], the score stood at 1.17. In [3], this compound came in with a rescue above control of 2.82. Further, in test [4], the cytochrome c release ratio came to 0.92. Moreover, the inhibition of aggregation in test [5] was 61.9%. In addition, in test [6], the glutamate uptake change is -22%. In test [7], this compound gave an inclusion score of 2. Besides, the aggregation suppression score in test [8] was found to be 1.22.

With `CN1C(=O)CN=C(c2ccccc2F)c2cc([N+](=O)[O-])ccc21`, the inhibition in test [1] came to 9.27%. This compound gave a score in test [2] of 0.97. The same compound gave a rescue above control in test [3] of -7.57. Moreover, the cytochrome c release ratio in [4] came to 0.83. In addition, in test [5], the inhibition of aggregation is 22.4%. Further, the glutamate uptake change in test [6] is -1.18%. In addition, the inclusion score in [7] is 2. The same compound showed an aggregation suppression score in [8] of 0.965.

What is called viability is a per cent measure of how many cells are alive, often set against a control. On to `CC[C@H]1C(=O)OC[C@@H]1Cc1cncn1C`, for which, in test [11], the parasite load remaining was 76.7% (inactive) and the viability is 70.2%. The luciferase signal in [12] was 84 AU (inactive).

Source of the values: PubChem BioAssay.
